# High-throughput results as filed in PubChem BioAssay.
# Rows were chosen to be rich in hits. Some 1.8% of all compounds tested hit in one or more screens of this group.
# PME-1 primary: PME-1 (human) inhibition; Q9Y570; recombinant PME-1, FP-Rh probe fluorescence polarization; inhibition, % at 5.9 µM; 0.53% of 320,000 active; AID 2130;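 active means inhibition above the campaign mean of all compounds plus 3 SD, cut at about 26% in these data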;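 further: competitive labeling of PME-1 active site by serine hydrolase directed probe; 0% = PME-1 with DMSO and 100% = wells lacking PME-1 enzyme; inhibitors block probe labeling so polarization falls and inhibition rises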
# PP5 inh: inhibitors of human protein phosphatase 5 (PP5) | purified PP5c, OMFP substrate fluorescence | inhibition, % at 6.7 µM | 0.18% of 320,000 active;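 active means inhibition above the campaign's mean inhibition across all tested compounds plus 3 SD, cut at about 9.5% in these data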;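 further: 0% = DMSO only and 100% = 100 µM cantharidin control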
# PP1 inh: counter-screen for PP5 inhibitors: inhibitors of human PP1-alpha; 0.9% of 320,000 active; inhibition, % at 6.7 µM; purified PP1alpha, OMFP fluorescence; P62136;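 active means inhibition above the mean inhibition of all tested compounds plus 3 SD, computed separately for each screening campaign, cut at about 15% in these data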
# LYPLA2 counter: blocks human lysophospholipase 2, a PME1 counter-screen. 0.38% of 320,000 active. recombinant LYPLA2, FP-Rh probe fluorescence polarization. inhibition, % at 5.9 µM. AID 2177;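 active means inhibition above the screen-wide mean plus 3 SD, limit set per campaign, cut at about 26% in these data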;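 further: 0% = LYPLA2 with DMSO and 100% = wells lacking LYPLA2 enzyme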
# Target sequence (O95372 whole entry, looked up): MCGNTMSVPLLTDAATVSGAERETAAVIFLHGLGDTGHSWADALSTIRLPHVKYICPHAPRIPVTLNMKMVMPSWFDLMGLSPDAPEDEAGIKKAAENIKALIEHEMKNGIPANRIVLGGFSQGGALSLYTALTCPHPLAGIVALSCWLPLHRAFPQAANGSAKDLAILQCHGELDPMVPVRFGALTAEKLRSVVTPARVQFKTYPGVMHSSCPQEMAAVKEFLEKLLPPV
# Fam108B inh: blocks mouse Fam108B hydrolase in RBBP9 counter-screen | recombinant Fam108B, FP-Rh probe fluorescence polarization | inhibition, % at 9.51 µM | 0.33% of 300,000 active | AID 1947;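 active means inhibition above the screen mean inhibition plus 3 SD, computed separately per campaign, cut at about 18% in these data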;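 further: inhibitors lower polarization as less probe binds the enzyme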
# LYPLA1 counter: LYPLA1 (human) inhibition in PME1 counter-screen. recombinant LYPLA1, FP-Rh probe fluorescence polarization. inhibition, % at 5.9 µM. 0.16% of 320,000 active;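 active means inhibition above the mean of all tested compounds plus 3 SD, set per campaign, cut at about 14% in these data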;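 further: inhibitors block serine hydrolase probe labeling of LYPLA1 so polarization falls; 0% = enzyme with DMSO and 100% = wells lacking LYPLA1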
# Target sequence (O75608 whole entry, looked up): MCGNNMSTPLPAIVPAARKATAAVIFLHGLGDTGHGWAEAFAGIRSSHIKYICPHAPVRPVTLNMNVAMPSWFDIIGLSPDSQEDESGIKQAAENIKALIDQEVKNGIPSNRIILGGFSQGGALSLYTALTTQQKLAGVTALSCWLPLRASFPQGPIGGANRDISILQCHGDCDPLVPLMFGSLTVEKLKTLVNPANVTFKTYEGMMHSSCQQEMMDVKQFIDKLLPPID
# PP1 inh confirm: human PP1 phosphatase inhibition, confirmation. shares compounds with PP1 inh. purified PP1alpha, OMFP substrate fluorescence. inhibition, % at 6.7 µM. 52% of 1,900 active. AID 2358;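 active means mean PP1 inhibition above a set limit taken from the earlier primary screen, cut at about 15% in these data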
# PP5 inh counter: PP5 phosphatase inhibition, counter-screen for PP1 inhibitors. shares compounds with PP1 inh. purified PP5c, OMFP fluorescence. inhibition, % at 6.7 µM. 4% of 1,900 active. AID 2360;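 active means mean PP5 inhibition over triplicate wells above about 9.5% taken from the earlier PP1 screen, limit read from the data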
# The depositor's hits bear a star; . = no result given.
SMILES,PME-1 primary,PP5 inh,PP1 inh,LYPLA2 counter,Fam108B inh,LYPLA1 counter,PP1 inh confirm,PP5 inh counter
Cc1ccc(Nc2c(-c3ccccn3)nc3ccc(C)cn23)cc1,7.2,4.7,71.1*,4.1,5.8,3.2,41.5*,1.0
CCc1cc(=O)oc2cc(C)c(CN3CCCCC3)c(O)c12,1.8,0.0,8.2,-1.7,0.8,-8.8,.,.
Cc1ccc(Nc2nc(N)nc(COC(=O)C3=COCCO3)n2)cc1,6.2,-1.4,-2.8,-2.1,.,-3.4,.,.
COc1ccccc1OCCC(=O)NNC(=O)c1ccccc1F,-6.4,-1.4,-7.7,0.1,.,0.6,.,.
COc1ccc([C@H]2Oc3cc(O)cc(O)c3C(=O)C2[C@@H]2C(=O)c3c(O)cc(O)cc3O[C@@H]2c2ccc(OC)cc2)cc1 (stereo partly specified),-28.4,4.7,24.7*,-30.7,-9.1,-22.3,8.4,4.3
S=C(NCc1ccco1)N1CCN(c2nc(-c3ccc(Cl)cc3)cs2)CC1,5.2,1.4,4.3,-2.5,7.5,-2.5,.,.
O=C(c1sc2ccccc2c1Cl)N1CCN(c2ccc(F)cc2)CC1,7.0,1.3,2.5,8.6,2.4,2.6,.,.
COc1cccc(-n2c(C)cc(/C=C3\C(=N)N4N=C(CC(=O)N5CCOCC5)SC4=NC3=O)c2C)c1,-3.6,0.8,2.8,-0.8,-1.0,1.2,.,.
CCCCC(=O)NC(c1ccccc1Cl)c1ccc2cccnc2c1O (stereo unspecified),1.0,3.0,27.4*,4.9,-0.2,-0.4,19.3*,-3.9
COc1ccc2c(Cl)c(C(=O)N/N=C/c3ccc4c(c3)OCO4)sc2c1,-2.9,0.5,19.5*,-4.5,-17.1,-6.5,48.2*,1.9
CCCCCCN(C(=O)CCCCCN1C(=O)NC(c2ccc([N+](=O)[O-])cc2)C(C(=O)OCc2ccccc2)=C1C)C(C(=O)NCCCC)c1ccc(OCC(=O)OC)c(C(=O)OC)c1 (stereo unspecified),-2.7,4.0,22.5*,-6.1,-3.3,-1.2,33.8*,1.6
Cc1cc(NC(=O)CSc2nnc(NCc3ccccc3)s2)no1,-10.6,-0.4,3.9,-5.6,-2.8,-0.8,.,.
COC(=O)c1cc(OC)c(OC)cc1N1C(=O)CC(C)(C)CC1=O,-7.6,-2.7,-1.8,-4.6,-3.1,1.0,.,.
COc1ccc2c(c1)c(=O)oc1cc(OCC(=O)N3CCC(C)CC3)ccc12,-2.3,0.5,-2.7,2.5,2.1,-2.5,.,.
Cc1sc2nc(CSc3ccc([N+](=O)[O-])c(C(F)(F)F)c3)[nH]c(=O)c2c1C,-13.5,1.1,27.4*,-12.2,-4.1,-5.0,8.7,-2.4
COc1ccc(-c2cc(C)no2)cc1S(=O)(=O)N(C)c1ccc(C)cc1,-3.1,-0.7,-0.5,-1.3,2.5,-4.1,.,.
O=C(Nc1cc([N+](=O)[O-])ccc1O)c1ccc2c(c1)C(=O)N(Cc1ccco1)C2=O,12.0,6.4,3.7,13.0,6.7,2.0,.,.
CC1CCc2c(sc(NC(=O)C(=O)NCc3ccco3)c2C#N)C1 (stereo unspecified),-1.4,1.8,20.0*,-4.5,-4.5,0.1,20.9*,-3.0
Cc1ccc(S(=O)(=O)N(C)CC(=O)O/N=C(\N)c2ccccn2)cc1,4.9,-0.5,-3.9,6.5,0.6,2.9,.,.
CC(C)C(=O)Nc1ccc(C(=O)NNC(=O)CCc2ccccc2)cc1,2.2,2.1,1.9,3.4,5.1,-5.1,.,.
CCc1cc(=O)oc2cc(C)c(CN3CCCC3)c(O)c12,-8.3,0.1,22.3*,-9.4,-6.7,-11.9,1.7,-2.4
C=CCn1c(SCc2ccc(C(=O)Nc3nccs3)cc2)nnc1-c1ccc(C)c(Cl)c1,-11.4,3.7,17.6*,-11.2,-15.1,-10.7,8.3,0.1
Clc1ccc(C2=C3CCCCn4c(-c5ccccc5)c[n+](c43)C2)cc1,-2.7,-0.5,18.0*,2.9,0.7,2.8,-11.8,-0.6
O=c1cc(CN2CCc3ccccc32)nc2sccn12,-4.8,1.9,24.0*,-5.5,-4.9,-5.3,31.4*,-3.0
COC(=O)CC1C(=O)NCCN1C(=O)c1ccc(Cl)cc1 (stereo unspecified),-3.4,-2.6,14.7,-1.3,-5.0,-5.0,.,.
SMILES,PME-1 primary,PP5 inh,PP1 inh,LYPLA2 counter,Fam108B inh,LYPLA1 counter,PP1 inh confirm,PP5 inh counter
CC(C)c1ccc(O)c(C(=O)c2cnn(-c3ccccc3)c2)c1,-4.3,1.6,-2.3,-1.3,-6.6,-4.8,.,.
CCC(=O)N1CCc2cc(Br)cc(S(=O)(=O)NCc3ccccc3OC)c21,4.3,-0.3,3.2,1.5,5.6,2.3,.,.
COc1ccc(Nc2nc(N3CCCCC3)c3ccccc3n2)cc1,6.4,2.9,21.2*,25.8,2.3,5.7,2.7,3.3
Cc1cc(OCC(O)CN2CCN(c3ccccn3)CC2)cc(C)c1Cl (stereo unspecified),2.0,4.4,2.7,1.2,3.1,0.6,.,.
CC1CCCN(C(=O)c2ccc3c(c2)OCCO3)C1 (stereo unspecified),-0.6,1.6,-0.7,0.7,.,-1.0,.,.
COc1cc(/C=C2\SC(=S)N(CCCCC(=O)O)C2=O)ccc1OS(=O)(=O)c1ccc(C)cc1,0.7,0.9,31.1*,10.2,0.1,5.5,29.2*,2.6
COc1ccc(CNC(=O)c2c(-c3c(F)cccc3Cl)noc2C)cc1,-1.7,2.8,-1.7,-6.0,3.5,-1.2,.,.
Oc1c(C(c2ccc(Cl)cc2)N2CCCC2)cc(Cl)c2cccnc12 (stereo unspecified),-3.7,5.4,24.6*,7.9,-2.4,-0.5,22.4*,-1.5
O=c1c(Cl)c(N/N=C/c2ccc(Cl)cc2)cnn1-c1ccccc1,-12.5,0.3,29.1*,-7.1,-8.5,-7.6,20.9*,-1.2
